Sampled rows, rich in hits. Any-hit rate of the full collection: about 2.8%.
POLH inh: blocks human DNA polymerase eta activity | recombinant Pol eta, fluorescent DNA replication assay | Potency, µM (series often up to 114 µM), without a hit: top-dose activity change, negative = inhibition, usual class: inhibitors | 390,000 compounds, 1.2% hits | AID 588591; further: potency means the concentration at half of the fitted maximal effect; on the % scale 0 is the no-effect control and ±100 the full control effect
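Pol eta (10 nM) was preincubated with compounds for 15 min at room temperature, after which fluorescent replication substrate (50 nM final) was added to start the reaction. Fluorescence was read kinetically at 0 and 10 min.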
PI5P4K alpha inh: PI5P4K alpha (human) kinase inhibition; P48426; PI5P4Kalpha enzyme, ADP-Glo luminescence, 60 min; hits give low values; max response, %; 330,000 compounds, 1.2% hits; active means max response of -50% or lower; inconclusive means between -30% and -50%; inactive means -30% or higher; further: value at the top dose of about 77 µM; on the % scale 0 is the no-effect control and ±100 the full control effect
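Human PI5P4Kalpha with substrate in 0.038 M HEPES pH 7.4, 0.28 mM EGTA, 0.1% CHAPS, 5% DMSO; reaction started with 5 microM ATP (final), 60 min at room temperature. ADP formed read by ADP-Glo luminescence.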
FEN1 inhibitor: human FEN1 inhibition | Recombinant FEN1 flap cleavage, fluorescence, 15 min | Potency, µM (doses to about 114 µM), for inactives: at the highest dose activity change, negative = inhibition, usual class: inhibitors | 390,000 compounds, 0.35% hits | AID 588795; further: potency means the concentration at half of the fitted maximal effect; on the % scale 0 is the no-effect control and ±100 the full control effect; nearly all actives have a fitted effect of over 65% in size
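Recombinant FEN1 (10 nM) was preincubated with pin-transferred compounds for 15 min at room temperature, then flap DNA substrate (50 nM final) was added. Plates were read at 0 and 15 min, and normalized concentration–response data were fitted to a four-parameter Hill equation.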
POLK inh: blocks human DNA polymerase kappa activity | 400,000 compounds, 0.53% hits | purified Pol kappa, fluorescent DNA synthesis assay, 10 min | Potency, µM (top dose mostly 107 µM), for the others: at the highest dose activity, negative = inhibition, most hits filed as inhibitors | Q9UBT6; further: potency means the concentration at half of the fitted maximal effect; on the % scale 0 is the no-effect control and ±100 the full control effect
Target sequence (Q9UBT6 whole entry, looked up): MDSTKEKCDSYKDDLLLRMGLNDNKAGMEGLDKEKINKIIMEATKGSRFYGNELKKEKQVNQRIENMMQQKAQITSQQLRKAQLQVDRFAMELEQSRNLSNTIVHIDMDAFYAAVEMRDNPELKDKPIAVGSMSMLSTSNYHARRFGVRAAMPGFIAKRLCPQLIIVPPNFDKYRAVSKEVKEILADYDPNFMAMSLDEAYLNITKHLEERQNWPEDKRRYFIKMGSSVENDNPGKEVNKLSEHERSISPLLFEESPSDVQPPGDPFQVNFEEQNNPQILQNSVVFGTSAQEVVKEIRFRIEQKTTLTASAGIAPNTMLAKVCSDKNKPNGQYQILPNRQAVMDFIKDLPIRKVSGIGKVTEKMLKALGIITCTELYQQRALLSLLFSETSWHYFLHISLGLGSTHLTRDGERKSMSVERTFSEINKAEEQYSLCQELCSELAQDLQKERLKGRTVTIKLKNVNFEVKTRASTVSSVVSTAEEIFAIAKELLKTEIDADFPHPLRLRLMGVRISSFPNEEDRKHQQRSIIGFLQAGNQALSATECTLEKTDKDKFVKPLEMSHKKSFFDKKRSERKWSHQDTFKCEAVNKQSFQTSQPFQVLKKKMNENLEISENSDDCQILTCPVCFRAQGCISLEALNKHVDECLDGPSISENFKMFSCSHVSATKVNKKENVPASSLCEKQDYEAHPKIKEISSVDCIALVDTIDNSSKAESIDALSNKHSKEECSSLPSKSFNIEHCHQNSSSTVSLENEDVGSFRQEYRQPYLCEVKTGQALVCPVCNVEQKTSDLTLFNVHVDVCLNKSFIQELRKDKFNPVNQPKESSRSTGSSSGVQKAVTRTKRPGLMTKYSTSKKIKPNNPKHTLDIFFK
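Pol kappa 10 nM + cpd, 15 min RT; start w/ substrate 50 nM final; fluorescence kinetic read, 0 and 10 min. Neg ctrl: buffer, no enzyme.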
Pol beta inh: inhibitors of human DNA polymerase beta; P06746; Pol beta primer extension/strand displacement, fluorescence kinetic; Potency, µM (highest dose often 114 µM), for inactives: top-dose activity change, negative = inhibition, actives largely listed as inhibitors; 340,000 compounds, 1.3% hits; AID 485314; further: potency means the concentration at half of the fitted maximal effect; on the % scale 0 is the no-effect control and ±100 the full control effect
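Enzyme-only controls used 10 nM Pol beta; buffer lacking enzyme served as negative control. Compound preincubated 15 min, then 50 nM substrate added; 0 and 10 min reads at room temperature.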
POLI inh: inhibitors of human DNA polymerase iota. Q9UNA4. Pol iota fluorescent replication assay, 10 min. Potency, µM (doses to about 115 µM), inactives show at the top dose activity, negative = inhibition, actives largely listed as inhibitors. 390,000 compounds, 1% hits. AID 588590; further: potency means the concentration at half of the fitted maximal effect
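Pol iota at 10 nM preincubated 15 min with compounds at room temperature; reaction started with fluorescent substrate, 50 nM final. Fluorescence read kinetically at 0 and 10 min; buffer-only wells as negative control.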
* marks the source's active call; other numbers are inactive results; ? = inconclusive; / = not tested or not shown; ! = repeats disagree; [ ] = remark or other dose. Unless noted, the call rests on the fitted dose curve; in most records, active means well fitted curve in the direction sought with a large enough effect; inconclusive means small, poorly fitted or top-dose-only effect, or another doubt; inactive means no such curve, though single readings can be large; an effect the other way counts as inactive or inconclusive.

SMILES | POLH inh | PI5P4K alpha inh | FEN1 inhibitor | POLK inh | Pol beta inh | POLI inh
CCOC(=O)c1ccc(NC(=O)CSc2nc3sc(C(=O)O)c(C)c3c(=O)[nH]2)cc1 | -9.8% | -80.7* | -1.3% | -27.5% | 9.4% | 8.8%
Cc1ccc2nc(-c3ccc(N4C(=NC(=O)CCC(=O)O)SC5CS(=O)(=O)CC54)cc3)sc2c1 (centres undefined) | 3.55µM* | ? | -11.8% | ? | ? | ?
CC[C@H](C)NC(=O)c1ccc(Cn2c(=S)[nH]c3c([nH]c4ccc(OC)cc43)c2=O)cc1 | 17.8µM* | ? | 5.1% | 1.5% | ? | ?
O=C1c2ccsc2SCCN1Cc1c(Cl)cccc1Cl | -6.9% | -13.4 | -3.8% | -23.3% | 1.8% | -11.0%
Nc1c(C(=O)N/N=C/c2ccc(F)cc2)oc2nc(-c3ccccc3)cc(-c3ccco3)c12 | -26.1% | 0.0 | -5.1% | -4.0% | 32.0% | 66.5%
CCC(Sc1ncc(S(=O)(=O)c2ccc(C)cc2)c(=O)[nH]1)C(=O)Nc1cc(C)ccc1C (centres undefined) | -5.4% | / | 6.4% | -4.5% | 25.1µM* | ?
Cc1ccc2nc(NC(=O)CSc3nccn3-c3ccc(Cl)cc3)sc2c1 | -16.0% | / | -0.1% | -3.0%[60.1 µM] | 25.1µM* | ?
CC1(C)Cc2c(c(-c3ccco3)[nH]c(=O)c2C#N)CS1 | ? | -15.6 | 1.2% | -31.8% | 28.2µM* | 28.2µM*
CCOc1ccc2nc(NC(=O)c3ccco3)sc2c1 | -27.5% | -4.7 | 7.4% | -14.4% | 3.2% | 18.1%
Cc1cc(=O)oc2cc(OCC(=O)N3CCN(c4ccc(F)cc4)CC3)ccc12 | -6.9% | 3.1 | 4.4% | ? | 19.8% | 39.8µM*
COc1ccc(C2C(C(C)=O)=C(C)N=c3s/c(=C\c4ccco4)c(=O)n32)c(OC)c1 (centres undefined) | 2.3% | -0.6 | -14.1% | -32.0% | 35.5µM* | ?
O=C(CNC(=O)/C=C/c1ccco1)N=Nc1c(O)[nH]c2ccccc12 | -11.2% | -2.2 | -3.1% | 6.7% | 8.91µM* | -4.5%
Cc1ccc(N2C(=N)/C(=C3/Nc4ccccc4S3)C(c3ccccc3)C2=O)cc1 (centres undefined) | -6.0% | 0.2 | -4.6% | -3.4% | 2.7%[57.1 µM] | 0.5%
NS(=O)(=O)c1ccc(-c2cccc(/C=C3\SC(=O)NC3=O)c2)cc1 | -17.5% | -55.7* | -4.5% | -9.8% | ? | ?
NC(=O)c1ccc2c(=O)n3c(-c4cc(Cl)c(N)c(Cl)c4)csc3nc2c1 | ? | -10.2 | ? | -2.3% | ? | 50.1µM*
O=C(N/N=C/C=C/c1ccccc1[N+](=O)[O-])c1cccs1 | -13.6% | 3.1 | -10.1% | -4.5% | 0.7% | 19.3%
CSCC(=O)N1CCC(n2nccc2NC(=O)c2ccc3c(c2)OCO3)CC1 | -18.6% | 6.8 | -10.6% | 79.4µM* | 10.9% | ?
O=C(Nc1ccc(S(=O)(=O)Nc2ncccn2)cc1)c1cccc(Cl)c1 | -17.9% | / | 18.4% | -15.9%[60.1 µM] | -10.2% | 20.4%
CCOC(=O)c1ccccc1NC(=O)N1CCC(CN2CCCCC2)CC1 | 5.6% | / | -0.8% | 4.9% | 0.4% | -7.1%
O=C1C=CC(=O)N1Cc1ccccc1 | -7.1% | -86.2* | ? | -1.3% | 24.4% | 13.3%
COc1cc2c(cc1OC)C(=O)C(c1ccc3c(c1)OCO3)CC2 (centres undefined) | -4.7% | -0.2 | / | / | / | /
Cc1ccc(-n2c(O)c(C=Nc3ccccc3-c3n[nH]c(=S)[nH]c3=O)c3ccccc3c2=O)c(C)c1 | ? | -19.7 | ? | ? | 89.1µM* | 44.7µM*
CC(=O)c1cccc(NC(=O)CSc2ccc(-c3ccc4c(c3)OCO4)nn2)c1 | 3.4% | -6.4 | 1.0% | -2.0% | -1.7% | -0.8%
COc1cccc(NCc2cc(=O)oc3cc(C)c(C(C)C)cc23)c1 | ? | 8.5 | -18.3% | -11.4% | 0.0% | 79.6%
CCOc1ccc(NC(=O)CCS(=O)(=O)c2ccc(Br)s2)cc1 | ? | / | -3.7% | -27.8% | 28.2µM* | 8.0%
SMILES | POLH inh | PI5P4K alpha inh | FEN1 inhibitor | POLK inh | Pol beta inh | POLI inh
Cc1ccc(S(=O)(=O)Nc2cc(=O)[nH]c(SCC(=O)Nc3ccccc3Cl)n2)cc1 | -20.8% | -1.0 | -2.9% | 5.3% | ? | -13.7%
COC(=O)c1c(NC(=O)c2cccc(S(=O)(=O)N3CCN(C)CC3)c2)sc(C)c1C | -2.2% | 15.4 | -17.3% | -21.5% | / | ?
O=c1c(O[C@@H]2O[C@H](CO)[C@@H](O)[C@H](O)[C@H]2O)c(-c2ccc(O)c(O)c2)oc2cc(O)cc(O)c12 | / | / | / | / | 1.78µM* | /
O=C(NCc1ccco1)c1cc2nc(-c3ccc4c(c3)OCO4)cc(C(F)(F)F)n2n1 | 7.1% | 0.3 | -3.6% | -29.7% | 79.4µM* | -4.5%
COc1ccc(-c2nc(-c3ccccc3)c(-c3cccs3)[nH]2)cc1OC | -17.4% | / | ? | -10.7% | -1.0% | -2.9%
Cc1cccc(N2CCN(C(=O)NCc3noc4ccccc34)CC2)c1C | -13.7% | / | 89.1µM* | -11.2% | ? | -5.9%
Cc1cccc2c(N=O)c(O)[nH]c12 | 35.5µM* | -58.8* | 2.0% | -20.8% | -5.6% | -20.9%
COc1ccccc1C(=O)Nc1nnc(SCc2cc(=O)c3cc(Cl)ccc3[nH]2)s1 | -7.5% | / | -8.5% | -6.8%[60.1 µM] | 3.98µM* | -21.9%
Cc1ccnc(SCC(=O)Nc2oc(-c3ccccc3)c(-c3ccccc3)c2C#N)n1 | -13.5% | 5.6 | -0.4% | -16.3% | 13.2% | -8.4%
CCOC(=O)c1sc(N2C(=O)C(O)=C(C(=O)c3ccco3)C2c2ccc(C)o2)nc1C (centres undefined) | ? | -14.8 | ? | ? | ? | ?
O=C(C[n+]1cccc(Br)c1)c1cc(Cl)ccc1Cl | / | / | -17.6% | -28.0% | / | ?
COc1ccccc1-c1cc(=O)c2cccc(OC)c2o1 | / | / | / | -2.0%[60.1 µM] | / | /
N#C/C(=C\c1ccccc1C(=O)O)c1nc2ccccc2[nH]1 | -14.1% | -2.4 | -2.5% | -7.3% | 40.7% | 190.1%
COc1cccc(C(=O)Nc2cc(NC(=O)c3ccco3)ccc2OC)c1 | -7.5% | / | -14.7% | -5.5% | 3.8% | 2.3%

Bioassay records from PubChem.
